Data as given in article PMC5540273 (PLoS ONE, 2017).

Experiments:
Conditions in all cases: concentration: 1 μM, replicates: in singlicate; n = 1
CAMKK2 = tested on: CAMKK2
CASK = tested on: CASK
CDC2L1 = tested on: T1, CDC2L1
T1 construct: gene CDK11B

CDC2L2 = tested on: CDC2L2
CDC2L5 = tested on: T2, CDC2L5
T2 construct: gene CDK13

CDK11 = tested on: T3, CDK11
T3 construct: gene CDK19

CDK2 = tested on: CDK2
CDK3 = tested on: CDK3
CDK4-cyclinD1 = tested on: CDK4-cyclinD1
CDK4-cyclinD3 = tested on: CDK4-cyclinD3
CDK4 = tested on: CDK4
CDK5 = tested on: CDK5
CDK7 = tested on: CDK7
CDK8 = tested on: CDK8
CDK9 = tested on: CDK9
CDKL1 = tested on: CDKL1
CDKL2 = tested on: CDKL2
CDKL3 = tested on: CDKL3
CDKL5 = tested on: CDKL5
CHEK1 = tested on: CHEK1
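Note: KINOMEscan kinase panel screen.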

| Structure (SMILES) | %Inh (CAMKK2) [%] | %Inh (CASK) [%] | %Inh (CDC2L1) [%] | %Inh (CDC2L2) [%] | %Inh (CDC2L5) [%] | %Inh (CDK11) [%] | %Inh (CDK2) [%] | %Inh (CDK3) [%] | %Inh (CDK4-cyclinD1) [%] | %Inh (CDK4-cyclinD3) [%] | %Inh (CDK4) [%] | %Inh (CDK5) [%] | %Inh (CDK7) [%] | %Inh (CDK8) [%] | %Inh (CDK9) [%] | %Inh (CDKL1) [%] | %Inh (CDKL2) [%] | %Inh (CDKL3) [%] | %Inh (CDKL5) [%] | %Inh (CHEK1) [%] |
| --- | --- | --- | --- | --- | --- | --- | --- | --- | --- | --- | --- | --- | --- | --- | --- | --- | --- | --- | --- | --- |
| COc1cccc(-c2cc(-c3c[nH]nc3-c3ccccn3)ccn2)c1 [GW680338] | 9 | 18 | 0 | 9 | 0 | 10 | 0 | 6 | 58 | 0 | 31 | 0 | 0 | 44 | 0 | 0 | 0 | 23 | 0 | 0 |
| CN1C(=O)C(Nc2ccc(Cl)c(C(=O)O)c2)=C(c2ccc(Cl)cc2)C1=O [SB-404290] | 0 | 3 | 0 | 0 | 1 | 0 | 13 | 6 | 0 | 0 | 47 | 0 | 0 | 0 | 0 | 1 | 13 | 0 | 16 | 0 |
| Cl.Oc1ccc(-c2nc(-c3ccccc3)[nH]c2-c2ccncc2)cc1 [SB-428218] | 15 | 0 | 0 | 5 | 0 | 8 | 0 | 55 | 49 | 2 | 0 | 0 | 0 | 0 | 0 | 0 | 32 | 0 | 0 | 0 |
| Clc1cc(Cl)cc(Nc2ccnc(Nc3cc(Cl)cc(Cl)c3)n2)c1 [GSK175726] | 0 | 13 | 5 | 18 | 0 | 19 | 0 | 0 | 0 | 0 | 11 | 0 | 5 | 0 | 13 | 11 | 32 | 0 | 0 | 0 |
| COC(=O)c1c(-c2ccccc2)c2cc(C(=O)O)ccc2c(=O)n1Cc1ccccc1 | 0 | 18 | 0 | 3 | 40 | 0 | 0 | 0 | 0 | 0 | 0 | 0 | 0 | 13 | 0 | 0 | 6 | 4 | 21 | 0 |
| Cn1ccc2ncnc(Oc3ccc(Nc4nc5ccccc5[nH]4)cc3)c21 | 22 | 0 | 0 | 1 | 0 | 6 | 6 | 0 | 0 | 0 | 0 | 0 | 0 | 6 | 0 | 18 | 0 | 11 | 0 | 0 |
| Cn1ccc2ncnc(Oc3cccc(C(=O)Nc4ccccc4)c3)c21 | 0 | 5 | 0 | 0 | 0 | 0 | 6 | 1 | 16 | 0 | 0 | 16 | 4 | 22 | 1 | 0 | 13 | 0 | 0 | 0 |
| CC(C)(C)c1ccc(C(=O)Nc2cn3cc(Cl)ccc3n2)cc1 | 14 | 18 | 0 | 0 | 6 | 16 | 0 | 0 | 11 | 0 | 0 | 18 | 0 | 7 | 0 | 19 | 0 | 0 | 0 | 0 |
| Fc1cc(Cl)ccc1Nc1ccnc2cc(-c3ccc(CN4CCCCC4)o3)ccc12 [GW560116] | 22 | 2 | 0 | 20 | 0 | 0 | 0 | 5 | 4 | 0 | 35 | 0 | 0 | 28 | 0 | 0 | 2 | 0 | 0 | 0 |
| O=C(O)COc1ncnc2cc(-c3ccc4[nH]ncc4c3)sc12 | 24 | 0 | 8 | 0 | 5 | 21 | 0 | 20 | 1 | 0 | 0 | 45 | 30 | 4 | 0 | 11 | 0 | 13 | 17 | 0 |
| Nc1ncnc2[nH]c(-c3ccccc3)nc12 [AH5015] | 0 | 15 | 0 | 5 | 0 | 0 | 0 | 2 | 0 | 11 | 7 | 0 | 0 | 0 | 0 | 6 | 32 | 0 | 0 | 0 |
